Screens deposited in PubChem BioAssay by National Center for Advancing Translational Sciences (NCATS).
A selection: hits, their analogues and other compounds. The true share with any hit is near 12%.
JMJD2A Tudor inh = qHTS Assay for Inhibitors of JMJD2A-Tudor Domain | AlphaScreen JMJD2A-Tudor / H3K4me3 peptide binding | Potency, µM (series often up to 114 µM), without a hit: top-dose activity change, negative = inhibition, actives largely listed as inhibitors | 390,000 tested, 4.4% active | AID 504339, 2011; note: % is set by controls: 0 for no effect and ±100 for the full control effect; nearly all actives have a fitted effect of over 50% in size
BAZ2B block = qHTS Assay for Inhibitors of BAZ2B | Bromodomain adjacent to zinc finger domain protein 2B (Homo sapiens), Q9UIF8 | AlphaScreen BAZ2B-H3K14Ac peptide displacement | Potency, µM (top dose mostly 114 µM), for the others: at the highest dose activity change, negative = inhibition, usual class: inhibitors | 360,000 tested, 4.4% active | AID 504333, 2011; note: % is set by controls: 0 for no effect and ±100 for the full control effect; nearly all actives have a fitted effect of over 60% in size
Target sequence (Q9UIF8 whole entry, looked up, the tested form may be a part): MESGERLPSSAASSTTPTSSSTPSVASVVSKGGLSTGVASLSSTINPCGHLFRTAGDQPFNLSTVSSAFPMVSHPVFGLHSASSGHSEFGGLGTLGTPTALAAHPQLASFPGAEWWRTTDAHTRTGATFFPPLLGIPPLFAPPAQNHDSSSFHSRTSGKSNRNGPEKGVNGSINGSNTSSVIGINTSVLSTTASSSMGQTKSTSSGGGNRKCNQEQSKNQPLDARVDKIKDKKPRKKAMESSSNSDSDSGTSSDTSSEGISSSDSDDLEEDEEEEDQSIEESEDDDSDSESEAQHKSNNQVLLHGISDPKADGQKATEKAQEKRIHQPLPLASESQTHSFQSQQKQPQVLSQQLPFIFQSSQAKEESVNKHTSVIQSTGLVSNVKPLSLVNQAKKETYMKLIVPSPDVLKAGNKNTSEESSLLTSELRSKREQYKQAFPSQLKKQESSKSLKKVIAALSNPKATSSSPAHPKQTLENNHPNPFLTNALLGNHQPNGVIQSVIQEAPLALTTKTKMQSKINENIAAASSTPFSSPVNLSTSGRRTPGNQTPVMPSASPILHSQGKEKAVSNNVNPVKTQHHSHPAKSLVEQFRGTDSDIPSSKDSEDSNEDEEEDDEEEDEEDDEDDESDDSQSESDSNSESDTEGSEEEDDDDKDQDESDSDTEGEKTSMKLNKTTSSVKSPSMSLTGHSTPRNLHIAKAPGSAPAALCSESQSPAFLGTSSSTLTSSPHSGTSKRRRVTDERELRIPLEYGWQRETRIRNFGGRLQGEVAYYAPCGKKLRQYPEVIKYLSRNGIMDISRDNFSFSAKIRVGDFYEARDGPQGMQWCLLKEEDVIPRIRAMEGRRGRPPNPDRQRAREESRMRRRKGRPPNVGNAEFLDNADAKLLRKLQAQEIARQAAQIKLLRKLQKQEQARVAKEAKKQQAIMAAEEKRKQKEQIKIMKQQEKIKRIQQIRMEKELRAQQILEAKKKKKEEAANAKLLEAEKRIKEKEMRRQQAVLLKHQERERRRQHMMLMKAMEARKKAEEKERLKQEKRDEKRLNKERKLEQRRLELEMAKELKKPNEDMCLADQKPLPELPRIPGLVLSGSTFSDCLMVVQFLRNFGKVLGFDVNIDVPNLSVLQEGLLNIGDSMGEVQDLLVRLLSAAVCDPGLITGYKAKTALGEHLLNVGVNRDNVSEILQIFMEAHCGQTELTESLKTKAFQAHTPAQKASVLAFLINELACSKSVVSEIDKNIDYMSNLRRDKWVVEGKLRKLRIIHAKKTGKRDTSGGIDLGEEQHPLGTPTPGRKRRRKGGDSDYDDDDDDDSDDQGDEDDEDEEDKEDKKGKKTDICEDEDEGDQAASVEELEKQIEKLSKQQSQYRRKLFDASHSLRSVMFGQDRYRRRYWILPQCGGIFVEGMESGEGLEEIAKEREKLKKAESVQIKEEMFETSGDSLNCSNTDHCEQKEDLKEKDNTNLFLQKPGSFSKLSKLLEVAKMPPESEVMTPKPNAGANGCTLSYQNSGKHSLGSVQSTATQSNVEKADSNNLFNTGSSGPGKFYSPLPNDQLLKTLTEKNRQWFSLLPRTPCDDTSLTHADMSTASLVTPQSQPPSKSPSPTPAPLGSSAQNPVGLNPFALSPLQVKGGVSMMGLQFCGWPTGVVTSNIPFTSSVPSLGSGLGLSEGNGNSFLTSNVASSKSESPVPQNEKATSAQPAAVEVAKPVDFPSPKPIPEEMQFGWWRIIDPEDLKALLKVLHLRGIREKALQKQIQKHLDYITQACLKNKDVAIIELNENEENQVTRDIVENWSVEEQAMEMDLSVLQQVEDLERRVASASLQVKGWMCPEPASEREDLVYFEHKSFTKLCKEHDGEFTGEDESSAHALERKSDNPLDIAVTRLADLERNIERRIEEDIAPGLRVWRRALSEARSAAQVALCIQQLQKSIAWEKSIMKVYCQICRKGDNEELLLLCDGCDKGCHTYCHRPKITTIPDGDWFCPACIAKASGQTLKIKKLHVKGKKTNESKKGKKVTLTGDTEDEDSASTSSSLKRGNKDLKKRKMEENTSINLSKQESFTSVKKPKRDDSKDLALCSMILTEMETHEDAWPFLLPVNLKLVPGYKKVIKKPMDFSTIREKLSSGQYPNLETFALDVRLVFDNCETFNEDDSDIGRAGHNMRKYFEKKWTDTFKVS
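AlphaScreen displacement: compounds (up to 110uM) incubated 30 min at room temperature with a preformed 50 nM BAZ2B/50 nM biotinylated H3K14Ac peptide complex in PBS pH 7.4 with Tween-20. Donor and acceptor beads at 10 ug/mL final added, 20 min light-protected before reading.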
Sfp PPTase inh = qHTS Assay for Inhibitors of Bacillus subtilis Sfp phosphopantetheinyl transferase (PPTase). Biochemical Sfp PPTase activity, qHTS. 310,000 tested, 3.5% active. Potency, µM, for the others: largest response in the series, negative = inhibition, actives largely listed as inhibitors. 4'-phosphopantetheinyl transferase ffp (Bacillus subtilis), Q9F4F7;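 note: the enzyme is Sfp with the accession as filed and its product quenches rhodamine fluorescence; 0% = enzyme reaction without inhibitor and -100% = no enzyme wells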
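Reaction rates are the 30-min fluorescence difference (ex 525, em 598 nm) in wells containing 15 nM Sfp, 5 uM rhodamine-CoA and 12.5 uM BHQ-2-YbbR at pH 7.6 with 10 mM MgCl2.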
HP1b chromo inh = HTS for Inhibitors of HP1-beta Chromodomain Interactions with Methylated Histone Tails; AlphaScreen HP1-beta / biotin-H3K9me3 peptide binding; 390,000 tested, 0.56% active; Potency, µM (doses to about 114 µM), for inactives: top-dose activity change, negative = inhibition, hits mostly inhibitors; Chromobox protein homolog 1 (Homo sapiens), P83916; note: nearly all actives have a fitted effect of over 70% in size
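HP1-beta protein (50 nM final) preincubated 30 min at room temperature with biotinylated H3(1-18)K9me3 peptide (50 nM) in PBS pH 7.4, 0.01% Tween-20, then compound added for 30 min. AlphaScreen streptavidin donor/nickel chelate acceptor beads (10 ug/mL final), 30 min dark, luminescence read.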
G9a inh = qHTS Assay for Inhibitors of Histone Lysine Methyltransferase G9a. Potency, µM (titrated, usually from 102 µM), without a hit: top-dose activity, negative = inhibition, most hits filed as inhibitors. Histone-lysine N-methyltransferase EHMT2 (Homo sapiens), Q96KQ7. AID 504332, 2011. 350,000 tested, 8.8% active. G9a H3K9 monomethylation, AlphaScreen, 2 h; note: % is set by controls: 0 for no effect and ±100 for the full control effect; nearly all actives have a fitted effect of over 75% in size
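Chemiluminescent proximity detection of H3K9 monomethylation, read after 10 min bead incubation in the dark. Reaction: 20 nM G9a, 500 nM biotin-H3K9 peptide, 20 uM SAM cofactor, 2 h, room temperature, following 15 min enzyme-compound preincubation.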
L3MBTL1 inh = qHTS Assay for the Inhibitors of L3MBTL1 | Lethal(3)malignant brain tumor-like protein 1 (Homo sapiens), Q9Y468 | AlphaScreen L3MBTL1–H3K9me1 peptide binding | Potency, µM (top dose mostly 57.1 µM), inactives show at the highest dose activity, negative = inhibition, actives largely listed as inhibitors | 230,000 tested, 0.66% active | AID 485360, 2010; note: % is set by controls: 0 for no effect and ±100 for the full control effect; nearly all actives have a fitted effect of over 60% in size
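AlphaScreen assay: L3MBTL1 (50 nM final) was preincubated 30 min at room temperature with biotinylated H3(1-15)K9me1 peptide (75 nM final), then 30 min with library compounds; streptavidin donor and nickel chelate acceptor beads (10 ug/mL final) added, 30 min dark.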
* = called active by the depositor; ? = inconclusive; / = not tested or not shown; [ ] = dose if it differs, or a comment. Calls come from the whole dose curve; as a rule, active = well fitted curve in the direction sought with a large enough effect; inconclusive = small, poorly fitted or top-dose-only effect, or another doubt; inactive = no such curve, though single readings can be large; an effect the other way counts as inactive or inconclusive. Potency is the fitted concentration of half-maximal effect.

SMILES	JMJD2A Tudor inh	BAZ2B block	Sfp PPTase inh	HP1b chromo inh	G9a inh	L3MBTL1 inh
CCS(=O)(=O)c1ncc(Cl)c(C(=O)Nc2ccc(S(=O)(=O)N3CCC(C)CC3)cc2)n1	-30%	-27%[57.1 µM]	-19%	3%[57 µM]	45µM*	/
CCOc1ccc(Nc2c(S(=O)(=O)c3ccc(C)cc3)cnc3cc(OC)c(OC)cc23)cc1	-31%	-31%	/	0%	-14%[59 µM]	/
COc1ccc(CNc2nc(-c3ccc(N(C)C)cc3)nc3ccccc23)c(OC)c1	/	/	18µM*	/	0%[0.501 µM]	/
OC(CN1CCN(Cc2ccccc2)CC1)c1ccc(F)cc1 (stereo not drawn)	-33%	-25%	6%	54%	?	4%
CCN(CC)S(=O)(=O)c1ccc(C(=O)NC2CC(=O)N(c3ccc4c(c3)OCCO4)C2)cc1 (stereo not drawn)	0%	1%	/	30%	7%[59 µM]	/
Cc1ccc(OCCn2nnc3sc4c(c3c2=O)CCC(C)C4)cc1 (stereo not drawn)	33%	21%	/	81%	?	/
O=C(N/N=C/C=C\c1ccco1)c1cccs1	-23%	45µM*	22µM*	7%	?	6.3µM*
COc1cc(C(c2c(C)[nH][nH]c2=O)c2c(C)[nH][nH]c2=O)ccc1OC(C)C	-6%	?	0%	37%	-42%	-1%
O=C(CSc1nc2c([nH]c3ccccc32)c(=O)n1-c1ccccc1)N1CCCc2ccccc21	-6%	1%	/	11%[57 µM]	3%[59 µM]	/
CC(=O)c1nc(N2C(=O)CC(Cc3ccc(C)cc3)C2=O)sc1C (stereo not drawn)	-24%	?	13%	37%	1.4µM*	9%
CN1CCN(c2ccccc2/C=C2/C(=O)Nc3ccccc32)CC1	-29%	-37%	-3%	19%	50µM*	/
CCOC(=O)Cc1nnc(NC(=O)C(CC)Sc2nc(C)cc(=O)[nH]2)s1 (stereo not drawn)	?	3%	2%	-18%	71µM*	15%
COC(=O)c1ccc(-n2c(C)cc(C(=O)CCl)c2C)cc1	-29%	?	-42%	7%	?	/
CCC1C(=O)CC(c2ccco2)NC1c1ccco1 (stereo not drawn)	-10%	9%	3%	27%	-15%[59 µM]	6%
Cc1ccc(NC(=O)CN2C(=O)COc3ccc(S(=O)(=O)Nc4ccccc4)cc32)c(C)c1	-11%	-12%	/	33%	-17%[59 µM]	/
Cc1ccc2ccc(C(Nc3cccc(C(F)(F)F)c3)c3cccnc3)c(O)c2n1 (stereo not drawn)	?	-25%	14%	5%	10µM*	6%
CN1C(=O)/C(=C/C=C2/CCCN2C)N(C)C1=S	-16%	?	79µM*	17%	/	-5%
CC(C)(C)NC(=O)CN(Cc1ccc2c(c1)OCO2)C(=O)CCC(=O)Nc1nccs1	-2%	-21%	-2%	39%	40µM*	3%
COc1cccc(NC(=O)Cn2c(=O)n(CCc3cccc(C)c3)c(=O)c3ccccc32)c1	-11%	-5%	/	7%	4%[59 µM]	/
O=C(c1ccc(C(=O)N2CCOCC2)nc1)N1CCOCC1	40µM*	2%	21%	5%	?	-6%
CC[C@H](C)[C@H]1CNC(=O)C(=O)N1CC1CCN(CCCc2ccc(OC)c(OC)c2)CC1	79µM*	/	/	-4%	/	/
Cn1c(-c2ccc(-c3ccccc3)cc2)c[nH]c1=S	?	-34%	-23%	-4%	14µM*	-3%
Nc1ccc2nc(SCC(=O)N3CCN(c4ccccc4)CC3)sc2c1	-31%	?	6%	4%	50µM*	/
CCCn1nnnc1NC(=O)c1ccc(C)cc1Cl	?	56µM*	-2%	41%	22µM*	-9%
Cc1cc(C(=O)COC(=O)c2cc(Cl)ccc2N)c(C)n1Cc1ccco1	?	?	-18%	9%	11%[59 µM]	?
SMILES	JMJD2A Tudor inh	BAZ2B block	Sfp PPTase inh	HP1b chromo inh	G9a inh	L3MBTL1 inh
CCOC(=O)c1sc(NC(=O)Nc2ccccc2Cl)cc1C	-21%	-12%	?	19%	-8%[59 µM]	-11%
O=C(Nc1ccccc1)N1CC2(CCN(C(=O)c3cnccn3)CC2)C1	/	/	2%	/	9%[12.7 µM]	/
CC#C[C@]1(O)CC[C@H]2C3CCC4=CC(=O)CCC4=C3[C@@H](c3ccc(N(C)C)cc3)C[C@@]21C (stereo partly drawn)	/	/	3%	/	2.8µM*	/
CCc1ccc(-c2nc(CSCC(=O)N3CCN(c4ccccn4)CC3)c(C)o2)cc1	?	50µM*	-8%	-17%	52%[59 µM]	-16%
Cc1cc(C(F)F)nn1CC(=O)NC1C(=O)N2C(C(=O)O)=C(CSc3nnnn3C)CSC12 (stereo not drawn)	-2%	56µM*	56µM*	22%	35µM*	/
COCCn1c(SCc2cccnc2)nnc1-c1ccco1	-6%	-2%	20µM*	37%	?	/
COc1ccc(NCc2cc3ccc(OC)cc3n(CC(=O)Nc3cccc(OC)c3)c2=O)cc1	-10%	-21%	/	21%	-33%[59 µM]	/
Cc1cccc(-c2nnc(SCc3nc4ccccc4[nH]3)n2Cc2ccco2)c1	-22%	-31%	12%	17%	50µM*	-1%
COc1ccc(S(=O)(=O)Nc2cc(Sc3ncn[nH]3)c(O)c3ccccc23)cc1	5.6µM*	45µM*	3.5µM*	?	1.6µM*	/
CCCn1nnnc1NC(=O)c1cccs1	?	?	-26%	?	35µM*	-5%
CCOc1ccc(/C(C)=N/N2C(=O)C(CC(=O)Nc3ccc(OC)cc3[N+](=O)[O-])SC2=Nc2cccc(C)c2C)cc1 (stereo not drawn)	-29%	-38%	-9%	9%	35µM*	-10%
CCn1ccnc1[C@@H]1C[C@H]2CN(Cc3cccc(Cl)c3)C(=O)[C@]23CCCN13	-4%	-3%	6%	22%	15%	-3%
CCCCOc1ccc(C(=O)CCN2CCOCC2)cc1	-18%[57.1 µM]	0%	?	20%	22µM*	9%
O=C(O)/C=C/C(=O)c1ccc(O)cc1	-11%	-2%	2.2µM*	55%	?	0%
COc1ccc(C2=NNC(c3ccco3)=Nc3ccc(F)cc32)cc1	-28%	?	9%	-16%	45µM*	-5%
Cc1ccc2nc(SCC(=O)Nc3c(F)cccc3F)[nH]c2c1	-14%	-4%	11%	36%	-42%	-8%
Cc1ccc(NC(=S)N(CCCN2CCOCC2)Cc2cccs2)c(C)c1	-10%	2%	25µM*	-1%	?	1%
CCn1cc(C(=O)OCC(=O)Nc2cc(Cl)ccc2C)c(=O)c2ccc(C)nc21	-7%	2%	/	25%	-34%[59 µM]	/
COc1ccc(-n2ncc(C(=O)N3CCN(C(=O)c4ccco4)CC3)c2C2CCN(C(=O)OC(C)(C)C)CC2)cc1	1%	9%[57.1 µM]	/	31%	-7%[59 µM]	/
